Only some compounds are listed: those with a hit (about 3.6% of all), similar ones and a draw of the others.
TDP-43 yeast inh – inhibitors of TDP-43 toxicity in yeast; AID 652104; Potency, µM (doses to about 46.1 µM), without a hit: at the highest dose growth rescue (activation), actives largely listed as activators; TDP-43 expressing yeast growth rescue, BacTiter-Glo, 24 h; 1.8% of 410,000 active; note: % of control where 0% means no effect; nearly all actives have a fitted effect of over 50% in size
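Growth rescue of TDP-43-toxic yeast measured as ATP luminescence (BacTiter-Glo). Cells grown to mid-log in raffinose, induced in galactose at OD600=0.02, exposed to compound 24 hr at 30 deg C.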
Abeta rescue – restores growth of yeast expressing A-beta42 peptide; AID 1347071; 0.063% of 410,000 active; yeast expressing A-beta42, growth rescue, OD600, 48 h; response scale: 0% DMSO, 100% iron-clioquinol control; Potency, µM (top dose mostly 46.1 µM), hits mostly activators; note: nearly all actives have a fitted effect of over 55% in size
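Yeast growth medium received pinned compounds, then yeast cells expressing toxic A-beta were added; plates incubated at 30 C for 48 hr. Growth read as absorbance at 600 nm, normalized to DMSO and equimolar FeCl3 plus clioquinol controls.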
ClpP mod – qHTS Assay for Activators of ClpP | Potency, µM (highest dose often 57.5 µM), for the others: top-dose activity change, negative = active | ATP-dependent Clp protease proteolytic subunit (Bacillus subtilis (strain 168)), P80244 | 1.9% of 340,000 active | purified B. subtilis ClpP, FRET peptide cleavage, 20 min | AID 651965, 2013; active = well fitted falling curve with a large enough effect; inconclusive = small, poorly fitted or top-dose-only effect; inactive = no such curve, though single readings can be large or run the other way; note: the source files actives as falling curves though it sought activators and does not explain the sign; nearly all actives have a fitted effect of over 65% in size
Target sequence (P80244 whole entry, looked up): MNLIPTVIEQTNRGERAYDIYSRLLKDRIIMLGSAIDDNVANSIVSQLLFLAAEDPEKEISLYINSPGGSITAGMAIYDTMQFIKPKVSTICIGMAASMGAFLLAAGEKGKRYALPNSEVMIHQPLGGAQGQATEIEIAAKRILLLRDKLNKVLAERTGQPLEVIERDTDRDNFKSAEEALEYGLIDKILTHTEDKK
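Buffer: 100 mM Tris/HCl pH8, 100 mM KCl, 0.05% low protease BSA, 2.5% glycerol, 0.01% Tween-20. ClpP 10 microg/mL final; 20 min RT; delta FRET normalized to ADEP and DMSO controls.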
aSyn rescue – inhibitors of alpha-synuclein toxicity in yeast | Yeast expressing alpha-synuclein, growth rescue, BacTiter-Glo, 24 h | Potency, µM (top dose mostly 46.1 µM), inactives show at the highest dose growth rescue (activation), most hits filed as activators | 0.14% of 370,000 active | AID 652106; note: % of control where 0% means no effect; nearly all actives have a fitted effect of over 65% in size
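Rescue of yeast growth: cells expressing toxic alpha-synuclein, induced in galactose at OD600 0.02, incubated with compound 24 h at 30 C. ATP luminescence quantified growth; inhibitors of toxicity appear as activators.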
Mm-Cpn inhibitor – inhibitors of Methanococcus maripaludis chaperonin TRiC (MmCpn); purified Mm-Cpn ATPase, ADP Transcreener TR-FRET; 0.031% of 330,000 active; Potency, µM (titrated, usually from 76.9 µM), for inactives: at the highest dose activity, negative = inhibition, actives largely listed as inhibitors; AID 504842; note: % is set by controls: 0 for no effect and ±100 for the full control effect; nearly all actives have a fitted effect of over 80% in size
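25 nM Mm-CPN + cpd, 10 min 37°C; + 10 uM ATP, 30 min 37°C; buffer 30 mM Tris pH 7.4, 100 mM KCl, 5 mM MgCl2, 1 mM DTT; Transcreener ADP HTRF detection 30 min RT.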
FUS suppressor – rescues growth of FUS-expressing yeast; AID 1347120; S. cerevisiae FUS-expressing, growth rescue, OD600, 24 h; 0.24% of 390,000 active; Potency, µM (highest dose often 76.6 µM), usual class: activators;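 note: plate controls were DMSO vehicle for no effect and reference control for full effect; nearly all actives have a fitted effect of over 55% in size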
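FUS-expressing yeast, raffinose-pregrown, induced in 2% galactose minimal medium at OD 0.005; compounds in a dilution series, 24hr at 30C. Growth restoration read as absorbance at 600 nm. CP55940 positive control, DMSO negative.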
* = called active by the depositor. Unless noted, calls come from the whole dose curve; as a rule, active = well fitted curve in the direction sought with a large enough effect; inconclusive = small, poorly fitted or top-dose-only effect, or another doubt; inactive = no such curve, though single readings can be large; an effect the other way counts as inactive or inconclusive. Potency is the fitted concentration of half-maximal effect.

`COc1ccccc1NC(=O)CSc1ccc(-c2ccco2)nn1` gave TDP-43 yeast inh inconclusive, Abeta rescue inactive, ClpP mod -5.6%, aSyn rescue -4.4%, Mm-Cpn inhibitor 2.8% and FUS suppressor inactive.
Screening COc1ccc(CNC(=O)c2cc3oc4ccccc4c3n2C)cc1OC returned TDP-43 yeast inh 8.9%, Abeta rescue inactive, ClpP mod 25.1µM* and FUS suppressor inconclusive.
For COc1cccc(C(=O)NCCc2csc3nc(-c4ccccc4F)nn23)c1OC the results were TDP-43 yeast inh inconclusive, Abeta rescue inactive, ClpP mod -6.8% and FUS suppressor inactive.
`CCOC(=O)N(O)c1ccc(C=Cc2ccccc2)cc1` gave TDP-43 yeast inh 14.1µM*, Abeta rescue inactive, ClpP mod -28.1% and aSyn rescue -1.7%.
COc1cc2nc(CCNCc3ccccc3)nc(NC3CCN(C)CC3)c2cc1OC was read as ClpP mod inconclusive and aSyn rescue -1.2%.
For NC(=S)Cc1ccccc1Cl the results were TDP-43 yeast inh 9.2%, Abeta rescue inactive, aSyn rescue 13.5%, Mm-Cpn inhibitor 1.3% and FUS suppressor inactive.
`CC(NS(=O)(=O)c1cccc(Cl)c1)C(=O)Nc1ccc(-c2nc3ccccc3s2)cc1` (centres undefined) gave TDP-43 yeast inh 19.4%, Abeta rescue inactive, ClpP mod 35.5µM*, aSyn rescue 4.4%, Mm-Cpn inhibitor -20.0% and FUS suppressor inactive.
Cc1cccc(Cc2cnc(N3C(=N)SC(C)C3=O)s2)c1 (centres undefined) was read as TDP-43 yeast inh 22.4µM*, Abeta rescue inconclusive, aSyn rescue 10µM*, Mm-Cpn inhibitor 0.2% and FUS suppressor inactive.
For COc1cc(/C=C/C(=O)Nc2nc3ccc(S(=O)(=O)N(C)C)cc3s2)cc(OC)c1OC the results were TDP-43 yeast inh 4.2%, Abeta rescue inactive, ClpP mod 7.94µM*, aSyn rescue 0.1%, Mm-Cpn inhibitor -0.5% and FUS suppressor inactive.
COc1ccc2sc(-c3ccc(N(C)C)cc3)c(C#CCCO)c2c1 was read as TDP-43 yeast inh 35.5µM*, Abeta rescue inactive, ClpP mod 4.3%, aSyn rescue 6.6%, Mm-Cpn inhibitor -9.9% and FUS suppressor inconclusive.
`Cc1cccc(C)c1NC(=O)CSCc1cnn(-c2ccccc2)c1-n1cccc1` gave TDP-43 yeast inh 25.1µM*, Abeta rescue inactive, ClpP mod 1.8% and FUS suppressor inactive.
For CCOc1cc(C=NN=C2c3ccccc3-c3ccccc32)ccc1O the results were TDP-43 yeast inh 14.1µM*, Abeta rescue inactive, ClpP mod 1.2% and aSyn rescue 22.1%.
`COCCNc1nnc(SC(C)C(=O)Nc2c(C)n(C)n(-c3ccccc3)c2=O)s1` (centres undefined) gave TDP-43 yeast inh 6.3%, Abeta rescue inactive, ClpP mod 1.2%, aSyn rescue -2.5%, Mm-Cpn inhibitor 1.5% and FUS suppressor inactive.
`Cc1c(Cl)cccc1-n1c(CCC(=O)O)ccc1-c1cccs1` gave TDP-43 yeast inh inconclusive, Abeta rescue inactive, ClpP mod -2.6% and FUS suppressor inconclusive.
Screening COC(=O)c1cc2sc(Cl)cc2n1Cc1c(C)cc(C)cc1C returned TDP-43 yeast inh 14.7%, Abeta rescue inactive, ClpP mod 1.8% and FUS suppressor inactive.
CNc1oc(-c2ccc(Cl)cc2)nc1P(=O)(c1ccccc1)c1ccccc1 was read as TDP-43 yeast inh 17.8µM*, Abeta rescue inactive, ClpP mod 28.2µM*, aSyn rescue 20.5%, Mm-Cpn inhibitor -4.6% and FUS suppressor inconclusive.
`CC(C)Cc1nc2oc3c(NCC4CCCO4)ncnc3c2c2c1CCC2` (centres undefined) gave TDP-43 yeast inh -9.0%, Abeta rescue inactive, ClpP mod inconclusive, aSyn rescue 0.4%, Mm-Cpn inhibitor inconclusive and FUS suppressor inactive.
Screening O=C(c1ccco1)N1CCN(c2ncnc3scc(-c4ccc(F)cc4)c23)CC1 returned TDP-43 yeast inh 17.8µM*, Abeta rescue inactive, ClpP mod -1.3%, aSyn rescue 12.4%, Mm-Cpn inhibitor -0.4% and FUS suppressor inactive.
For O=C(Cn1ccc2ccccc2c1=O)NCCC(=O)Nc1cccnc1 the results were TDP-43 yeast inh 3.7%, Abeta rescue inactive, ClpP mod -22.6%, aSyn rescue -6.5%, Mm-Cpn inhibitor 0.5% and FUS suppressor inactive.
`CCN(C(=O)COC(=O)c1ccc2c(c1)OCO2)c1ccc(F)cc1` gave TDP-43 yeast inh 6.3%, Abeta rescue inactive, ClpP mod 28.2µM*, aSyn rescue 4.8% and Mm-Cpn inhibitor -1.4%.
For CC(=O)Nc1cccc(-c2cc(NC(C)=O)c3ncc(-c4cccc(C(F)(F)F)c4)n3c2)c1 the results were TDP-43 yeast inh 3.7%, Abeta rescue inactive, ClpP mod -29.3%, aSyn rescue -3.4% and FUS suppressor inconclusive.
Screening N#Cc1cc(-c2ccccc2)[nH]c1-c1nccc2ccccc12 returned TDP-43 yeast inh 11.2µM*, Abeta rescue inactive, ClpP mod 4.5%, aSyn rescue 6.3%, Mm-Cpn inhibitor 0.6% and FUS suppressor inactive.
`S=c1nn[nH]n1C12CC3CC(CC(C3)C1)C2` gave TDP-43 yeast inh 7.94µM*, Abeta rescue inactive, ClpP mod -1.8%, aSyn rescue -18.4%, Mm-Cpn inhibitor 1.2% and FUS suppressor inactive.
For CC1CCN(S(=O)(=O)c2ccc3nc(Nc4cccc(F)c4)ccc3c2)CC1 the results were TDP-43 yeast inh inconclusive, Abeta rescue inactive, ClpP mod 5.2% and FUS suppressor inactive.
Screening Cc1cc(NCCCO)n2nc(-c3cccs3)cc2n1 returned TDP-43 yeast inh -6.1%, Abeta rescue inactive, aSyn rescue -9.0%, Mm-Cpn inhibitor -3.3% and FUS suppressor inactive.
CCC(c1ccc(OC)cc1)c1cn(C)c2ccccc12 (centres undefined) was read as FUS suppressor inactive.
O=C(COc1ccc(Cl)cc1)NCCSCc1cccc(Cl)c1 was read as TDP-43 yeast inh 15.8µM*, Abeta rescue inactive, ClpP mod -0.1%, aSyn rescue 18.2%, Mm-Cpn inhibitor 2.9% and FUS suppressor inactive.
